RORgamma inh – qHTS for inhibitors of ROR gamma transcriptional activity; Nuclear receptor ROR-gamma (Mus musculus), P51450; Drosophila S2 Gal4-RORgamma UAS-luciferase reporter, 20 h; Potency, µM (top dose mostly 53.6 µM), for inactives: top-dose activity change, negative = inhibition, hits mostly inhibitors; 5.4% of 310,000 active; AID 2551, 2010; note: nearly all actives have a fitted effect of over 60% in size
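In this cell-based reporter format, copper sulfate (700 uM final) drives Gal4–ROR gamma fusion expression from a metallothionein promoter in Drosophila Schneider cells; compounds preincubated 1 hr, reporter read after 20 hr at ambient temperature.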
VP16 counter – VP16 counterscreen qHTS for inhibitors of ROR gamma transcriptional activity. Drosophila S2 Gal4-VP16 UAS-luciferase, luminescence, 20 h. Potency, µM (series often up to 53.6 µM), for the others: at the highest dose activity, negative = inhibition, most hits filed as inhibitors. 3.5% of 310,000 active;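 note: Gal4-VP16 expression switched on by copper sulfate through the metallothionein promoter; nearly all actives have a fitted effect of over 50% in size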
12-LOX inh – Primary qHTS assay for inhibitors of human arachidonate 12S-lipoxygenase (ALOX12): Round 2; Polyunsaturated fatty acid lipoxygenase ALOX12 (Homo sapiens), P18054; purified 12hLO, xylenol orange hydroperoxide absorbance; Potency, µM (titrated, usually from 108 µM), without a hit: at the highest dose activity change, negative = inhibition, most hits filed as inhibitors; 1.1% of 580,000 active
Target sequence (P18054 whole entry, looked up): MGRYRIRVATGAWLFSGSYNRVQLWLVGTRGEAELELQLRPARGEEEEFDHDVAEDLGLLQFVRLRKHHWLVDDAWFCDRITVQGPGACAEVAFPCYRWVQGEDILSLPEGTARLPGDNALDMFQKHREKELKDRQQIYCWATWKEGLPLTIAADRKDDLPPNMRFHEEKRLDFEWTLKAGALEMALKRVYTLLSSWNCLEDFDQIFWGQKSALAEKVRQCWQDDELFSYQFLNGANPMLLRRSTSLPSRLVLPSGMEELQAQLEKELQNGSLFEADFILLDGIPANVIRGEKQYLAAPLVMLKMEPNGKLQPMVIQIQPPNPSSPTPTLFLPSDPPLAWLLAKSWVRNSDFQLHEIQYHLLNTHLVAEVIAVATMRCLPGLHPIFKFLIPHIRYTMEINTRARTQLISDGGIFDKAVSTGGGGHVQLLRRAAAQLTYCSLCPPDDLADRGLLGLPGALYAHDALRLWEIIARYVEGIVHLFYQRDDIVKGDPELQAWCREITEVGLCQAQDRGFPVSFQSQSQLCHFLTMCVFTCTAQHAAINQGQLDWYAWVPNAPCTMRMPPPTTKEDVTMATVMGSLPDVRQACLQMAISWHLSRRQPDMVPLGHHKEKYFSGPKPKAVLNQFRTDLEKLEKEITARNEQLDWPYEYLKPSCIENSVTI
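Purified human 12hLO (150 nM final) in 25 mM Hepes, 0.01% Triton X-100, pH 7.0 was preincubated 15 min at room temperature with compound. Then 40 uM arachidonic acid was added, 30 min. Hydroperoxide was read by Fe-XO absorbance ratio 573/405 nm.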
TDP1 cell noCPT – qHTS for Inhibitors of human tyrosyl-DNA phosphodiesterase 1 (TDP1): qHTS in cells in absence of CPT. Potency, µM (highest dose often 46.2 µM), for inactives: at the highest dose activity change, negative = growth inhibition, actives largely listed as inhibitors. DT40 Tdp1-/- hTDP1 cells, no CPT, ATP luminescence, 48 h. 15% of 420,000 active; note: nearly all actives have a fitted effect of over 55% in size
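Compound effects on proliferation are scored in DT40 Tdp1-/-;hTDP1 cells in the absence of CPT. ATP levels (CellTiter-Glo luminescence) are recorded after a ≥48 hr, 37 °C incubation.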
ELG1 repair inh – qHTS screen for small molecules that inhibit ELG1-dependent DNA repair in human embryonic kidney (HEK293T) cells expressing luciferase-tagged ELG1. 2.3% of 330,000 active. HEK293T ELG1-luciferase reporter, luminescence, 16 h; DNA damage induced by 5-fluorouridine. Potency, µM (highest dose often 46.1 µM), for the others: at the top dose activity change, negative = inhibition, hits mostly inhibitors; note: nearly all actives have a fitted effect of over 55% in size
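HEK293T cells expressing luciferase-tagged ELG1 (2,000/well) received 5-Fluorouridine plus compound or DMSO for 16 hr at 37 °C. Luciferase was read by ONE-Glo luminescence after 30 min at room temperature.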
DT40 TDP1 CPT – qHTS for Inhibitors of human tyrosyl-DNA phosphodiesterase 1 (TDP1): qHTS in cells in presence of CPT; 12% of 420,000 active; chicken DT40 Tdp1-/-;hTDP1 cells + 20 nM CPT, ATP luminescence, 48 h; Potency, µM (series often up to 46.2 µM), for inactives: top-dose activity change, negative = growth inhibition, usual class: inhibitors; note: nearly all actives have a fitted effect of over 55% in size
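Chicken DT40 Tdp1-/- cells complemented with human TDP1, 400 cells/well, exposed to compounds plus 20 nM camptothecin for at least 48 h at 37 C; viability read as ATP content by CellTiter-Glo luminescence.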
Starred values were filed as active, the others as inactive; [ ] = remark or other dose. The list is not random: actives were taken first. Their share in the collection is about 15%. Calls come from the whole dose curve; as a rule, active = well fitted curve in the direction sought with a large enough effect; inconclusive = small, poorly fitted or top-dose-only effect, or another doubt; inactive = no such curve, though single readings can be large; an effect the other way counts as inactive or inconclusive. % is set by controls: 0 for no effect and ±100 for the full control effect; potency is the fitted concentration of half-maximal effect.

Screening Cc1ccccc1-c1noc(CSc2nnc(Cc3ccccc3)n2-c2ccc(F)cc2)n1 returned 12-LOX inh -9%, TDP1 cell noCPT 9.2µM* and DT40 TDP1 CPT inconclusive.
Cc1noc(C)c1COc1ccc(C(=O)Nc2ccccn2)cc1 was read as RORgamma inh inconclusive, VP16 counter inconclusive, 12-LOX inh inconclusive, TDP1 cell noCPT -2%, ELG1 repair inh inconclusive and DT40 TDP1 CPT inconclusive.
`Cc1sc(NC(=O)C2c3ccccc3Oc3ccccc32)c(C(=O)OC(C)C)c1C` gave 12-LOX inh -6%, TDP1 cell noCPT inconclusive and DT40 TDP1 CPT 18µM*.
CC(NC(=O)c1nccnc1N)c1ccc(F)c(F)c1 (centres undefined) was read as 12-LOX inh 12%.
Screening COc1cc2c(cc1OC)CN(C(=S)Nc1ccc(C)cc1C)CC2 returned RORgamma inh 10µM*, VP16 counter 20µM*, 12-LOX inh inconclusive, TDP1 cell noCPT -11%, ELG1 repair inh -14% and DT40 TDP1 CPT 7%.
Screening O=C(c1ccccc1)N1CCC2(COc3ccncc3[S+](=O)([O-])N2)C1 (centres undefined) returned 12-LOX inh 6%[6.33 µM].
CC(=O)OC[C@H]1O[C@@H](n2ncc(=O)[nH]c2=O)[C@H](OC(C)=O)[C@@H]1OC(C)=O was read as RORgamma inh -1%, VP16 counter -1%, 12-LOX inh -6%[22.9 µM], TDP1 cell noCPT 11µM*, ELG1 repair inh inconclusive and DT40 TDP1 CPT inconclusive.
COc1ccc(/C=C/C(=O)/C=C/c2ccc(OC)cc2)cc1 was read as 12-LOX inh -10%.
CCCCOC(=O)c1ccc(NC(=O)C(=O)NCc2ccncc2)cc1 was read as RORgamma inh inconclusive, VP16 counter inconclusive, 12-LOX inh -1%, TDP1 cell noCPT 23µM*, ELG1 repair inh inconclusive and DT40 TDP1 CPT 23µM*.
`O=C1CC(N2C(=O)/C(=C/C=C/c3ccccc3)SC2=S)C(=O)N1c1ccccc1` (centres undefined) gave RORgamma inh 6%, VP16 counter 1%, 12-LOX inh -21%, TDP1 cell noCPT 13µM*, ELG1 repair inh -15% and DT40 TDP1 CPT 13µM*.
For O=S1(=O)N[C@H](c2ccccc2)C[C@H](c2ccc(C(F)(F)F)cc2)O1 the results were RORgamma inh 11%, VP16 counter -3%, 12-LOX inh -3%, TDP1 cell noCPT inconclusive, ELG1 repair inh 1% and DT40 TDP1 CPT 15µM*.
`CCC/C(O)=C1\C(=O)CC(c2ccccc2)CC1=NCCc1c(C)[nH]c2ccccc12` (centres undefined) gave RORgamma inh inconclusive, VP16 counter -10%, 12-LOX inh 32%, TDP1 cell noCPT inconclusive, ELG1 repair inh inconclusive and DT40 TDP1 CPT inconclusive.
Screening COCCCNC(=O)C[C@H]1C[C@H](C(=O)N2CCOCC2)[C@@]2(CCC3CCCC3)c3[nH]c4ccc(Cl)cc4c3CCN2C1=O returned 12-LOX inh inconclusive, TDP1 cell noCPT inconclusive, ELG1 repair inh -12% and DT40 TDP1 CPT 21µM*.
Screening CCOC(=O)C1CCN(C(=S)Nc2ccc(Cl)cc2C)CC1 returned RORgamma inh 14µM*, VP16 counter inconclusive, 12-LOX inh 0%, TDP1 cell noCPT -7%, ELG1 repair inh -30% and DT40 TDP1 CPT 27%.
Screening CCCCCC(O)CCCC(=O)O (centres undefined) returned 12-LOX inh 3%, TDP1 cell noCPT 14% and DT40 TDP1 CPT 5%.
Screening Cc1ccc(-c2nc(C(=O)N3CCN(c4ccc(C)cc4C)CC3)no2)cc1 returned 12-LOX inh 34%.
Screening CCOc1ccccc1CNC(=O)c1ccc(CN2C(=O)NC3(CCOCC3)C2=O)cc1 returned 12-LOX inh 7%.
For COc1ccc(C(c2nnnn2CC2CCCO2)N2CCN(c3ccccc3)CC2)cc1 (centres undefined) the results were RORgamma inh 1%, VP16 counter 1%, 12-LOX inh 27%, TDP1 cell noCPT 4%, ELG1 repair inh 6% and DT40 TDP1 CPT 11%.
Screening CCOC(=O)C1CCN(C(=S)Nc2cc(C)ccc2C)CC1 returned RORgamma inh 18µM*, VP16 counter inconclusive, 12-LOX inh 7%, TDP1 cell noCPT inconclusive, ELG1 repair inh 7% and DT40 TDP1 CPT -12%.
Cc1ccc(N2CCN(S(=O)(=O)c3ccc(F)c(C)c3)CC2)c(C)c1 was read as RORgamma inh 3%, VP16 counter -5%, 12-LOX inh 0%, TDP1 cell noCPT inconclusive, ELG1 repair inh 0% and DT40 TDP1 CPT inconclusive.
Oc1csc(Cc2nc(-c3ccc(-c4ccccc4)cc3)cs2)n1 was read as RORgamma inh inconclusive, VP16 counter -3%, 12-LOX inh inconclusive, TDP1 cell noCPT 1%, ELG1 repair inh inconclusive and DT40 TDP1 CPT 1%.
`S=c1[nH]nc(-c2n[nH]c3c2CCC3)n1/N=C/C=C/c1ccco1` gave RORgamma inh -13%, VP16 counter 0%, 12-LOX inh inconclusive, TDP1 cell noCPT -25%, ELG1 repair inh 4% and DT40 TDP1 CPT -10%.
`Cn1c(=O)c2c(nc(N3CCCCCC3)n2CC(O)COc2ccccc2)n(C)c1=O` (centres undefined) gave RORgamma inh 19%, VP16 counter -5%, 12-LOX inh -18%, TDP1 cell noCPT 18µM*, ELG1 repair inh inconclusive and DT40 TDP1 CPT 23µM*.
`N#Cc1nc(COc2ccccc2)oc1N1CCOCC1` gave RORgamma inh -14%, VP16 counter 0%, 12-LOX inh 0%, TDP1 cell noCPT -2%, ELG1 repair inh inconclusive and DT40 TDP1 CPT -11%.
`O=C(Cn1cc[n+](Cc2ccccc2)c1)c1ccc([N+](=O)[O-])cc1` gave RORgamma inh -44%, VP16 counter 0%, 12-LOX inh -1%, TDP1 cell noCPT 2.6µM*, ELG1 repair inh 15µM* and DT40 TDP1 CPT 3.7µM*.
`COc1ccccc1-c1c(C(F)(F)F)oc2cc(OC(=O)c3ccccc3[N+](=O)[O-])ccc2c1=O` gave RORgamma inh -12%, VP16 counter 2%, 12-LOX inh 13%, TDP1 cell noCPT 26µM*, ELG1 repair inh 16% and DT40 TDP1 CPT inconclusive.
`Cc1cccc(C(=O)N2CCC3(CC2)c2[nH]c4ccccc4c2CCN3C)c1` gave 12-LOX inh 23%.
`O=C(CCNC(=O)c1ccc(Br)cc1)Nc1cccc(S(=O)(=O)N2CCCCCC2)c1` gave 12-LOX inh -12%, TDP1 cell noCPT inconclusive, ELG1 repair inh inconclusive and DT40 TDP1 CPT 13µM*.
O=C(NCc1ccc(F)cc1)N1CCCC(Cn2cnc3cccnc32)C1 (centres undefined) was read as 12-LOX inh 38%.
`NC(=O)[C@@H](Cc1ccccc1)NC(=O)[C@@]1(O)C[C@@H](O)[C@H](O)[C@@H](NC(=O)c2cccnc2)C1` gave 12-LOX inh -16%.
